# Results filed as inconclusive are left out. Activity calls are given as the source filed them. Unless noted, calls come from the whole dose curve; as a rule, active = well fitted curve in the direction sought with a large enough effect in the repeat runs; inconclusive = weak or mixed curves; inactive = no such curve, though single readings can be large; an effect the other way counts as inactive or inconclusive.
# Experiment: qHTS assay to identify small molecule agonists of the progesterone receptor (PR) signaling pathway - cell viability counter screen (AID 1346799; calls by dose curve; note: nearly all actives have a fitted effect of over 45% in size)
# Settings: PR-UAS-bla HEK293T viability, CellTiter-Glo luminescence, 16 h; series mostly up to 92.4 µM
# Method in brief: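 Multiplexed viability read: CellTiter-Glo luminescence, 30 min RT, following LiveBLAzer FRET measurement on PR-UAS-bla HEK293T cells exposed to compounds 16 hr.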
row,Compound,outcome
1,CC(=O)OC1CC(C)OC(C)O1 (configuration not stated),inactive
2,CC(C)CCCCCCCOC(=O)CCCCC(=O)OCCCCCCCC(C)C,inactive
3,OC1C(O)C(O)C(O)C(O)C1O (configuration not stated),inactive
4,C=C(C)CNCC,inactive
5,CC1(C)CC(N)CC(C)(CN)C1 (configuration not stated),inactive
6,CC(=O)OCc1ccccc1,inactive
7,NCCCCCCN,inactive
8,CCO[Si](CCC#N)(OCC)OCC,inactive

# Experiment: qHTS assay to identify small molecule antagonists of the TGF-beta/Smad signaling pathway - cell viability counter screen (AID 1346824); note: nearly all actives have a fitted effect of over 50% in size
# Settings: SBE-bla HEK293T viability, CellTiter-Glo luminescence; series mostly up to 76.8 µM
# Method in brief: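 Cytotoxicity counter-screen run in the same wells as the beta-lactamase Smad reporter read: CellTiter-Glo luminescence after 30 min at room temperature. HEK 293T SBE-bla cells had 5 hr compound exposure at 37 C with TGF-beta1 (0.25 ng/mL stock).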
row,Compound,outcome
1,CC(=O)CCC=C(C)C,inactive
2,N[C@H](Cc1c[nH]c2ccccc12)C(=O)O,inactive
3,COc1ccc(C)cc1N,inactive
4,CCCCCCCO,inactive
5,OCc1ccccc1,inactive
6,O=C1c2ccccc2CCc2ccccc21,inactive
7,CCCCCCCCCCCCCCCC(=O)OC(C)C,inactive
8,CC(=O)c1ccc(O)cc1,inactive
9,O=C(O)CCCCCCCCC(=O)O,inactive
10,O=C(O)Cn1c(=O)n(Cc2ccc(Br)cc2F)c(=O)c2ccc(Cl)cc21,inactive
11,CCCOC(=O)c1ccccc1,inactive
12,COc1ccc(CCC(C)=O)cc1,inactive
13,CCCCC(C=O)CC (configuration not stated),inactive
14,CC(C)(C)c1cc(Cc2cc(C(C)(C)C)c(O)c(C(C)(C)C)c2)cc(C(C)(C)C)c1O,inactive
15,O=C1C(c2[nH]c3ccccc3c2O)=Nc2ccccc21,inactive
16,CSc1ccc(Cl)cc1,inactive
17,CCO[Si](CCCN)(OCC)OCC,inactive
18,CC(C)(Oc1ccc(CCNC(=O)c2ccc(Cl)cc2)cc1)C(=O)O,inactive
19,NCCNCCN,inactive

row,Compound,outcome
1,CCCCCCCC=O,inactive
2,CCNC(=S)NCC,inactive
3,O=C(O)/C=C/C(=O)O,inactive
4,c1ccc(Oc2ccccc2)cc1,inactive
5,Nc1nc(N)nc(-c2ccccc2)n1,inactive
6,CN(C)c1ccc(O)c2c1C[C@H]1C[C@H]3[C@H](N(C)C)C(=O)C(C(N)=O)=C(O)[C@@]3(O)C(=O)C1=C2O,inactive
7,O=C1CCCC1,inactive
8,CC(C)CC(=O)CC(C)CC(C)C (configuration not stated),inactive
9,N#Cc1ccccc1,inactive
10,Cc1ccc2ncccc2c1,inactive
11,CCCCCCCCCCCCCCCCO,inactive
12,CC(=O)OC1CC(C)OC(C)O1 (configuration not stated),inactive
13,CC(C)CCCCCCCOC(=O)CCCCC(=O)OCCCCCCCC(C)C,inactive
14,OC1C(O)C(O)C(O)C(O)C1O (configuration not stated),inactive
15,C=C(C)CNCC,inactive
16,CC1(C)CC(N)CC(C)(CN)C1 (configuration not stated),inactive
17,CC(=O)OCc1ccccc1,inactive
18,NCCCCCCN,inactive
19,CCO[Si](CCC#N)(OCC)OCC,inactive

# Experiment: qHTS assay to identify small molecule agonists of the TGF-beta/Smad signaling pathway - cell viability counter screen (AID 1346829); note: top concentration of the series differs between compounds; nearly all actives have a fitted effect of over 45% in size
# Settings: SBE-bla HEK293T viability, CellTiter-Glo luminescence, 5 h; series mostly up to 76.8 µM
# Method in brief: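 HEK 293T SBE-bla line, 5 hr compound exposure at 37 C, multiplexed CellTiter-Glo viability read by luminescence.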
row,Compound,outcome
1,CC(=O)CCC=C(C)C,inactive
2,N[C@H](Cc1c[nH]c2ccccc12)C(=O)O,inactive
3,COc1ccc(C)cc1N,inactive
4,CCCCCCCO,inactive
5,OCc1ccccc1,inactive
6,O=C1c2ccccc2CCc2ccccc21,inactive
7,CCCCCCCCCCCCCCCC(=O)OC(C)C,inactive
8,CC(=O)c1ccc(O)cc1,inactive
9,O=C(O)CCCCCCCCC(=O)O,inactive
10,O=C(O)Cn1c(=O)n(Cc2ccc(Br)cc2F)c(=O)c2ccc(Cl)cc21,inactive
11,CCCOC(=O)c1ccccc1,inactive
12,COc1ccc(CCC(C)=O)cc1,inactive
13,CCCCC(C=O)CC (configuration not stated),inactive
14,CC(C)(C)c1cc(Cc2cc(C(C)(C)C)c(O)c(C(C)(C)C)c2)cc(C(C)(C)C)c1O,inactive
15,O=C1C(c2[nH]c3ccccc3c2O)=Nc2ccccc21,inactive
16,CSc1ccc(Cl)cc1,inactive
17,CCO[Si](CCCN)(OCC)OCC,inactive
18,CC(C)(Oc1ccc(CCNC(=O)c2ccc(Cl)cc2)cc1)C(=O)O,inactive
19,NCCNCCN,inactive

row,Compound,outcome
1,CCCCCCCC=O,inactive
2,CCNC(=S)NCC,inactive
3,O=C(O)/C=C/C(=O)O,inactive
4,c1ccc(Oc2ccccc2)cc1,inactive
5,Nc1nc(N)nc(-c2ccccc2)n1,inactive
6,CN(C)c1ccc(O)c2c1C[C@H]1C[C@H]3[C@H](N(C)C)C(=O)C(C(N)=O)=C(O)[C@@]3(O)C(=O)C1=C2O,inactive
7,O=C1CCCC1,inactive
8,CC(C)CC(=O)CC(C)CC(C)C (configuration not stated),inactive
9,N#Cc1ccccc1,inactive
10,Cc1ccc2ncccc2c1,inactive
11,CCCCCCCCCCCCCCCCO,inactive
12,CC(=O)OC1CC(C)OC(C)O1 (configuration not stated),inactive
13,CC(C)CCCCCCCOC(=O)CCCCC(=O)OCCCCCCCC(C)C,inactive
14,OC1C(O)C(O)C(O)C(O)C1O (configuration not stated),inactive
15,C=C(C)CNCC,inactive
16,CC1(C)CC(N)CC(C)(CN)C1 (configuration not stated),inactive
17,CC(=O)OCc1ccccc1,inactive
18,NCCCCCCN,inactive
19,CCO[Si](CCC#N)(OCC)OCC,inactive

# Experiment: qHTS assay to identify small molecule agonists of the TGF-beta/Smad signaling pathway (AID 1346859; active = well fitted activation curve with a large enough effect in the signal ratio in the repeat runs, not every such curve was filed as active; the % refers to the signal ratio)
# Settings: SBE-bla HEK293T, TGF-beta/Smad beta-lactamase reporter, 5 h; series mostly up to 76.8 µM
# Method in brief: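 Screening used HEK 293T SBE-bla cells at 4,000/well. Test agents: 5 hr, 37 C. Detection: FRET substrate, 2 hr RT, then excitation 405 nm with emissions at 460 and 530 nm.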
row,Compound,outcome
1,CC(=O)CCC=C(C)C,inactive
2,N[C@H](Cc1c[nH]c2ccccc12)C(=O)O,inactive
3,COc1ccc(C)cc1N,inactive
4,CCCCCCCO,inactive
5,OCc1ccccc1,inactive
6,O=C1c2ccccc2CCc2ccccc21,inactive
7,CCCCCCCCCCCCCCCC(=O)OC(C)C,inactive
8,CC(=O)c1ccc(O)cc1,inactive
9,O=C(O)CCCCCCCCC(=O)O,inactive
10,O=C(O)Cn1c(=O)n(Cc2ccc(Br)cc2F)c(=O)c2ccc(Cl)cc21,inactive
11,CCCOC(=O)c1ccccc1,inactive
12,COc1ccc(CCC(C)=O)cc1,inactive
13,CCCCC(C=O)CC (configuration not stated),inactive
14,CC(C)(C)c1cc(Cc2cc(C(C)(C)C)c(O)c(C(C)(C)C)c2)cc(C(C)(C)C)c1O,inactive
15,O=C1C(c2[nH]c3ccccc3c2O)=Nc2ccccc21,inactive
16,CSc1ccc(Cl)cc1,inactive
17,CCO[Si](CCCN)(OCC)OCC,inactive
18,CC(C)(Oc1ccc(CCNC(=O)c2ccc(Cl)cc2)cc1)C(=O)O,inactive
19,NCCNCCN,inactive

row,Compound,outcome
1,CCCCCCCC=O,inactive
2,CCNC(=S)NCC,inactive
3,O=C(O)/C=C/C(=O)O,inactive
4,c1ccc(Oc2ccccc2)cc1,inactive
5,Nc1nc(N)nc(-c2ccccc2)n1,inactive
6,CN(C)c1ccc(O)c2c1C[C@H]1C[C@H]3[C@H](N(C)C)C(=O)C(C(N)=O)=C(O)[C@@]3(O)C(=O)C1=C2O,inactive
7,O=C1CCCC1,inactive
8,CC(C)CC(=O)CC(C)CC(C)C (configuration not stated),inactive
9,N#Cc1ccccc1,inactive
10,Cc1ccc2ncccc2c1,inactive
11,CCCCCCCCCCCCCCCCO,inactive
12,CC(=O)OC1CC(C)OC(C)O1 (configuration not stated),inactive
13,CC(C)CCCCCCCOC(=O)CCCCC(=O)OCCCCCCCC(C)C,inactive
14,OC1C(O)C(O)C(O)C(O)C1O (configuration not stated),inactive
15,C=C(C)CNCC,inactive
16,CC1(C)CC(N)CC(C)(CN)C1 (configuration not stated),inactive
17,CC(=O)OCc1ccccc1,inactive
18,NCCCCCCN,inactive
19,CCO[Si](CCC#N)(OCC)OCC,inactive

# Source: PubChem BioAssay (Tox21)
